# Laboratory results published in PubChem BioAssay (EPA / NIEHS).
# Active and inactive are the calls of the source. Rule for the calls: active = hit-call score of the fitted dose curve at least 0.9, where 1 is the maximum; inactive = score below 0.9.
# Key:
# Conditions in all cases: mRNA level, 48 h; actives raise or lower the signal
# [1] = read-out: CYP3A5 (gene 1577); experiment: LTEA_HepaRG_CYP3A5: Life Technologies and Expression Analysis (LTEA) Assay for CYP3A5 using HepaRG (AID 2283493)
# Summary of the method: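 mRNA levels were quantified by qRT-PCR on Fluidigm arrays and normalized to three housekeeping genes. Differentiated HepaRG cells received 48 h exposure (top 100 uM, half-log steps, 0.5% DMSO vehicle, duplicate); bidirectional fitting versus DMSO.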
# [2] = read-out: Fatty Acid-Binding Protein 1 (FABP1), FABP1 (gene 2168); experiment: LTEA_HepaRG_FABP1: Life Technologies and Expression Analysis (LTEA) Assay for Fatty Acid-Binding Protein 1 (FABP1) using HepaRG (AID 2283494)
# Summary of the method: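 qRT-PCR readout of FABP1 transcript (normalized to three housekeeping genes) after 48 h chemical exposure of HepaRG cells; eight concentrations, half-log steps, max 100 uM, 0.5% DMSO vehicle; gain or loss fitted relative to DMSO baseline.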
# [3] = read-out: Cytochrome P450 4A22 (Homo sapiens) (UniProt Q5TCH4); experiment: LTEA_HepaRG_CYP4A22: Life Technologies and Expression Analysis (LTEA) Assay for Cytochrome P450 4A22 (CYP4A22) using HepaRG (AID 2283495)
# Summary of the method: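 Concentration-response (8 points, max 100 uM, 0.5% DMSO) in human HepaRG liver cells after 48 h exposure. CYP4A22 mRNA by TaqMan qRT-PCR with housekeeping-gene normalization.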
# [4] = read-out: Cytochrome P450 7A1 (Homo sapiens) (UniProt P22680); experiment: LTEA_HepaRG_CYP7A1: Life Technologies and Expression Analysis (LTEA) Assay for Cytochrome P450 7A1 (CYP7A1) using HepaRG (AID 2283496)
# Summary of the method: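 HepaRG, 48 h exposure, 8-pt half-log series from 100 uM, 0.5% DMSO vehicle, duplicates. Readout: TaqMan qRT-PCR mRNA vs three housekeeping genes; bidirectional curve fit against DMSO baseline.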
# [5] = read-out: Glutathione S-Transferase (GSTA2), GSTA2 (gene 2939); experiment: LTEA_HepaRG_GSTA2: Life Technologies and Expression Analysis (LTEA) Assay for Glutathione S-Transferase (GSTA2) using HepaRG (AID 2283497)
# Summary of the method: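 qRT-PCR readout of GSTA2 transcript, normalized to three housekeeping genes, fitted bidirectionally against 0.5% DMSO baseline. Differentiated HepaRG cells received compound for 48 h at 8 concentrations (top 100 uM, half-log steps).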
# [6] = read-out: Glutamate-cysteine ligase catalytic (GCLC), GCLC (gene 2729); experiment: LTEA_HepaRG_GCLC: Life Technologies and Expression Analysis (LTEA) Assay for Glutamate-cysteine ligase catalytic (GCLC) using HepaRG (AID 2283498)
# Summary of the method: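 HepaRG, 48 h exposure, 8-pt half-log series from 100 uM, 0.5% DMSO vehicle; TaqMan qRT-PCR for GCLC mRNA, housekeeping-normalized; bidirectional curve fit vs DMSO baseline.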
# [7] = read-out: growth arrest and DNA damage 45 (GADD45G), GADD45G (gene 10912); experiment: LTEA_HepaRG_GADD45G: Life Technologies and Expression Analysis (LTEA) Assay for growth arrest and DNA damage 45 (GADD45G) using HepaRG (AID 2283499)
# Summary of the method: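 Concentration-response in HepaRG: 48 h dosing, 0.5% DMSO, highest level 100 uM. GADD45G expression by qRT-PCR, normalised to endogenous controls; bidirectional fit to DMSO.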
# [8] = read-out: Glutamate-cysteine ligase regulatory (GCLM), GCLM (gene 2730); experiment: LTEA_HepaRG_GCLM: Life Technologies and Expression Analysis (LTEA) Assay for Glutamate-cysteine ligase regulatory (GCLM) using HepaRG (AID 2283500)
# Summary of the method: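 GCLM expression quantified by qRT-PCR, normalized to three housekeeping genes, after 48 h chemical treatment of HepaRG cells in duplicate at 8 concentrations (top 100 uM, half-log steps, 0.5% DMSO). Changes fitted both directions against vehicle.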
# [9] = read-out: Glutathione S-transferase M3 (GSTM3), GSTM3 (gene 2947); experiment: LTEA_HepaRG_GSTM3: Life Technologies and Expression Analysis (LTEA) Assay for Glutathione S-transferase M3 (GSTM3) using HepaRG (AID 2283501)
# Summary of the method: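 Expression of GSTM3 is determined by qRT-PCR in human liver HepaRG cells treated 48 h with an 8-point half-log range from 100 uM in 0.5% DMSO.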
# [10] = read-out: Heat shock 70 kDa protein 1 (HSPA1A), gene 3303; experiment: LTEA_HepaRG_HSPA1A: Life Technologies and Expression Analysis (LTEA) Assay for Heat shock 70 kDa protein 1 (HSPA1A) using HepaRG (AID 2283502)
# Summary of the method: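 HSPA1A expression measured by qRT-PCR with ACTB/GAPDH/POLR2A normalization; curves fitted in both directions relative to DMSO vehicle. Exposure: 48 h in HepaRG cells, duplicate 8-point half-log series from 100 uM, 0.5% DMSO, serum-free induction medium.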
# [11] = read-out: Hypoxia-inducible factor 1-alpha (Homo sapiens) (UniProt Q16665); experiment: LTEA_HepaRG_HIF1A: Life Technologies and Expression Analysis (LTEA) Assay for Hypoxia-inducible factor 1 (HIF1A) Trancription factor using HepaRG (AID 2283503)
# Summary of the method: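 HIF1A transcript level read by qRT-PCR (ACTB, GAPDH, POLR2A normalization) after 48 h chemical exposure of HepaRG cultures. Eight half-log concentrations, top 100 uM, 0.5% DMSO vehicle, duplicates; bidirectional curve fit against DMSO baseline.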
# [12] = read-out: 3-Hydroxy-3-Methylglutaryl-CoA Synthase 2 (HMGCS2), HMGCS2 (gene 3158); experiment: LTEA_HepaRG_HMGCS2: Life Technologies and Expression Analysis (LTEA) Assay for 3-Hydroxy-3-Methylglutaryl-CoA Synthase 2 (HMGCS2) using HepaRG (AID 2283504)
# Summary of the method: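 This steatosis marker was read as HMGCS2 mRNA change in HepaRG cells treated 48 h with up to 100 uM chemical. Normalisation used housekeeping genes; activity in either direction was fitted relative to 0.5% DMSO vehicle.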
# [13] = read-out: HGF (gene 3082); experiment: LTEA_HepaRG_HGF: Life Technologies and Expression Analysis (LTEA) Assay for Hepatocyte Growth Facto (HGF) using HepaRG (AID 2283505)
# Summary of the method: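 Using HepaRG monolayers kept in 0.5% DMSO, chemicals were tested in duplicate over eight half-log concentrations from 100 uM for 48 h. Endpoint: HGF mRNA change relative to DMSO, normalized to ACTB/GAPDH/POLR2A.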
# [14] = read-out: Insulin Like Growth Factor 1 (IGF1), IGF1 (gene 3479); experiment: LTEA_HepaRG_IGF1: Life Technologies and Expression Analysis (LTEA) Assay for Insulin Like Growth Factor 1 (IGF1) using HepaRG (AID 2283506)
# Summary of the method: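 Expression measured by TaqMan qRT-PCR on a Fluidigm array, with three housekeeping genes for normalisation, after 48 h treatment of HepaRG cells. Top concentration 100 uM with half-log steps, 0.5% DMSO vehicle, bidirectional fit.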
# [15] = read-out: Insulin-like growth factor-binding protein 1 (IGFBP1), IGFBP1 (gene 3484); experiment: LTEA_HepaRG_IGFBP1: Life Technologies and Expression Analysis (LTEA) Assay for Insulin-like growth factor-binding protein 1 (IGFBP1) using HepaRG (AID 2283508)
# Summary of the method: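 HepaRG, 48 h, 8 conc. (max 100 uM, half-log), duplicates, 0.5% DMSO. Readout: TaqMan qRT-PCR, ACTB/GAPDH/POLR2A normalisation. Fit: bidirectional vs DMSO.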
# [16] = read-out: Interleukin 6 (IL6), IL6 (gene 3569); experiment: LTEA_HepaRG_IL6: Life Technologies and Expression Analysis (LTEA) Assay for Interleukin 6 (IL6) using HepaRG (AID 2283509)
# Summary of the method: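 qRT-PCR read-out of IL6 transcript, normalized to three housekeeping genes, after 48 h chemical exposure of HepaRG cells; 8-point half-log series, top 100 uM, 0.5% DMSO vehicle. Bidirectional curve fitting against DMSO baseline.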
# [17] = read-out: Interleukin 6 Receptor (IL6R), IL6R (gene 3570); experiment: LTEA_HepaRG_IL6R: Life Technologies and Expression Analysis (LTEA) Assay for Interleukin 6 Receptor (IL6R) using HepaRG (AID 2283510)
# Summary of the method: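 IL6R transcript level by qRT-PCR after 48 h chemical exposure (8-point, half-log, max 100 uM, 0.5% DMSO vehicle) of HepaRG cells in serum-free induction medium. Normalized to three housekeeping genes; curves fitted in both directions relative to DMSO.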
# [18] = read-out: Potassium channel subfamily K member 1 (KCNK1), KCNK1 (gene 3775); experiment: LTEA_HepaRG_KCNK1: Life Technologies and Expression Analysis (LTEA) Assay for Potassium channel subfamily K member 1 (KCNK1) using HepaRG (AID 2283511)
# Summary of the method: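 HepaRG, 48 h exposure, 8-pt half-log series top 100 uM, 0.5% DMSO vehicle, duplicates. Readout: KCNK1 transcript by qRT-PCR (Fluidigm array), housekeeping-normalized; bidirectional curve fit relative to DMSO baseline.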
# [19] = read-out: Keratin 19 (KRT19), KRT19 (gene 3880); experiment: LTEA_HepaRG_KRT19: Life Technologies and Expression Analysis (LTEA) Assay for Keratin 19 (KRT19) using HepaRG (AID 2283512)
# Summary of the method: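 Readout is qRT-PCR of KRT19 mRNA, normalized to ACTB, GAPDH and POLR2A, from HepaRG cells treated 48 h with eight-point half-log dilutions topping at 100 uM. Activity in either direction is scored relative to 0.5% DMSO vehicle.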
# [20] = read-out: Intercellular Adhesion Molecule 1 (ICAM1), ICAM1 (gene 3383); experiment: LTEA_HepaRG_ICAM1: Life Technologies and Expression Analysis (LTEA) Assay for Intercellular Adhesion Molecule 1 (ICAM1) using HepaRG (AID 2283507)
# Summary of the method: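 Using the human liver line HepaRG, compounds are tested in duplicate over 48 h at concentrations up to 100 uM. Expression is determined by TaqMan qRT-PCR, normalized to endogenous controls, and analysed relative to 0.5% DMSO vehicle.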
# Hypoxia-inducible factor 1-alpha (Homo sapiens), sequence (Q16665 whole entry, looked up): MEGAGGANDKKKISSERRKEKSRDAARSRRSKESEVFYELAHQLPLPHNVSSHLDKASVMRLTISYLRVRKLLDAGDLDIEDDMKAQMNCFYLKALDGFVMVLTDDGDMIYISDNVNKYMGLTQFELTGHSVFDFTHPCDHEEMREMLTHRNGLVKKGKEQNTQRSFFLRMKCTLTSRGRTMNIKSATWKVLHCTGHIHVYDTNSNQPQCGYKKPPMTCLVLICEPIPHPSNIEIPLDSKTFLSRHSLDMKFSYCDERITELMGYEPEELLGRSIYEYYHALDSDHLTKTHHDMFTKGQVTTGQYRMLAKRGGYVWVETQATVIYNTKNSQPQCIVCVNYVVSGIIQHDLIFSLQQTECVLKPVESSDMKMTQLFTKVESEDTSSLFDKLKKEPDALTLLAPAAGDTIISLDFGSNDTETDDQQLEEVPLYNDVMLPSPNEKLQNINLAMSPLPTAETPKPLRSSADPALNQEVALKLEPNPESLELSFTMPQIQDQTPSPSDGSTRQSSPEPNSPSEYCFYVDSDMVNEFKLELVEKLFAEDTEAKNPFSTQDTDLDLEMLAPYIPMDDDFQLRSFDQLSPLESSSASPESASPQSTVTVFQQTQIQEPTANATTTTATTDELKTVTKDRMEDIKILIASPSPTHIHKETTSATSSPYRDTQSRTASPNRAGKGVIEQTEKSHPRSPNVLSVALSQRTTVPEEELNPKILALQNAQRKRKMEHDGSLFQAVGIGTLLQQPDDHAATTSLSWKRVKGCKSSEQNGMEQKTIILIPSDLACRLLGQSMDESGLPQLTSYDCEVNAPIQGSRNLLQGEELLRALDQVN
smiles,measurement,setting,value
CC(C)c1cccc(C(C)C)c1NC(=O)NS(=O)(=O)c1cc(C(C)(C)O)co1,outcome,[1],inactive
same,AC50,[2],43.1 µM (active)
same,AC50,[3],31.6 µM (active)
same,outcome,[4],inactive
same,outcome,[5],inactive
same,outcome,[6],inactive
same,outcome,[7],inactive
same,outcome,[8],inactive
same,outcome,[9],inactive
same,outcome,[10],inactive
same,outcome,[11],inactive
same,AC50,[12],62 µM (active)
same,outcome,[13],inactive
same,AC50,[14],50 µM (active)
same,outcome,[15],inactive
same,outcome,[16],inactive
same,outcome,[17],inactive
same,outcome,[18],inactive
same,outcome,[19],inactive
CCC(C)N(C)C(=O)c1cc2ccccc2c(-c2ccccc2Cl)n1 (configuration not stated),AC50,[1],31.8 µM (active)
same,AC50,[2],13 µM (active)
same,AC50,[3],13.1 µM (active)
same,outcome,[4],inactive
same,outcome,[5],inactive
same,outcome,[6],inactive
same,AC50,[7],8.59 µM (active)
same,outcome,[8],inactive
same,outcome,[9],inactive
same,outcome,[10],inactive
same,outcome,[12],inactive
same,outcome,[13],inactive
same,AC50,[14],21.6 µM (active)
same,outcome,[20],inactive
same,AC50,[15],57.6 µM (active)
same,outcome,[16],inactive
same,outcome,[17],inactive
same,outcome,[18],inactive
same,outcome,[19],inactive
CCCCCCCCCCCCCCOS(=O)(=O)O,outcome,[1],inactive
same,outcome,[2],inactive
same,outcome,[3],inactive
same,AC50,[4],23.7 µM (active)
same,outcome,[5],inactive
same,outcome,[6],inactive
same,outcome,[7],inactive
same,outcome,[8],inactive
same,outcome,[9],inactive
same,outcome,[10],inactive
same,outcome,[11],inactive
same,outcome,[12],inactive
same,outcome,[13],inactive
same,AC50,[14],24.6 µM (active)
same,outcome,[20],inactive
same,outcome,[15],inactive
same,outcome,[16],inactive
same,outcome,[17],inactive
same,outcome,[18],inactive
same,outcome,[19],inactive
CCCC[C@H]1CN(CC2CCOCC2)C(=O)OC12CCN(C1(C)CCN(C(=O)c3c(C)ncnc3C)CC1)CC2,outcome,[1],inactive
same,outcome,[2],inactive
same,outcome,[3],inactive
same,outcome,[5],inactive
same,outcome,[6],inactive
same,outcome,[7],inactive
same,outcome,[8],inactive
same,outcome,[9],inactive
same,outcome,[10],inactive
same,outcome,[11],inactive
same,outcome,[12],inactive
same,outcome,[13],inactive
same,outcome,[14],inactive
same,outcome,[20],inactive
same,outcome,[15],inactive
same,outcome,[16],inactive
same,outcome,[17],inactive
same,outcome,[18],inactive
same,outcome,[19],inactive
O=C(O)CN(CC(=O)O)CC(=O)O,outcome,[1],inactive
same,outcome,[2],inactive
same,outcome,[3],inactive
same,outcome,[5],inactive
same,outcome,[6],inactive
same,outcome,[7],inactive
same,outcome,[8],inactive
same,outcome,[9],inactive
same,outcome,[10],inactive
same,outcome,[11],inactive
same,outcome,[12],inactive
same,outcome,[13],inactive
same,outcome,[14],inactive
same,outcome,[20],inactive
same,outcome,[15],inactive
same,outcome,[16],inactive
same,outcome,[17],inactive
same,outcome,[18],inactive
same,outcome,[19],inactive
CC(C)c1cccc(C(C)C)c1,outcome,[1],inactive
same,outcome,[2],inactive
same,outcome,[3],inactive
same,outcome,[4],inactive
same,outcome,[5],inactive
same,outcome,[6],inactive
same,outcome,[7],inactive
same,outcome,[8],inactive
same,outcome,[9],inactive
same,outcome,[10],inactive
same,outcome,[11],inactive
same,outcome,[12],inactive
same,outcome,[13],inactive
same,outcome,[14],inactive
same,outcome,[15],inactive
same,outcome,[16],inactive
same,outcome,[17],inactive
same,outcome,[18],inactive
same,outcome,[19],inactive
CC(N)=O,outcome,[1],inactive
same,outcome,[2],inactive
same,outcome,[3],inactive
same,outcome,[4],inactive
same,outcome,[5],inactive
same,outcome,[6],inactive
same,outcome,[7],inactive
same,outcome,[9],inactive
same,outcome,[10],inactive
same,outcome,[12],inactive
same,outcome,[14],inactive
same,outcome,[20],inactive
same,outcome,[15],inactive
same,outcome,[16],inactive
same,outcome,[17],inactive
same,outcome,[18],inactive
same,outcome,[19],inactive
